Most compounds without a hit are left out; they make up all but 19% or so of the library.
DT40 TDP1 CPT: qHTS for Inhibitors of human tyrosyl-DNA phosphodiesterase 1 (TDP1): qHTS in cells in presence of CPT. 420,000 tested, 12% active. chicken DT40 Tdp1-/-;hTDP1 cells + 20 nM CPT, ATP luminescence, 48 h. Potency, µM (top dose mostly 46.2 µM), for inactives: at the top dose activity change, negative = growth inhibition, hits mostly inhibitors; note: potency is the fitted concentration of half-maximal effect; nearly all actives have a fitted effect of over 55% in size
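Chicken DT40 Tdp1-/- cells complemented with human TDP1, 400 cells/well, exposed to compounds plus 20 nM camptothecin for at least 48 h at 37 C; viability read as ATP content by CellTiter-Glo luminescence.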
HT1080NT lethal: qHTS for induction of synthetic lethality in tumor cells producing 2HG: qHTS for the HT-1080-NT fibrosarcoma cell line. Potency, µM (highest dose often 46.1 µM), inactives show at the top dose activity, negative = less viability, most hits filed as cytotoxic. HT-1080-NT fibrosarcoma viability, CellTiter-Glo ATP luminescence, 48 h. 360,000 tested, 1.6% active;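 note: NT is the 2HG producing partner of a matched IDH1 knockdown line; potency is the fitted concentration of half-maximal effect; 0% = DMSO-treated cells and -100% = media-only wells without cells; nearly all actives have a fitted effect of over 55% in size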
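Viability of the 2HG-overproducing fibrosarcoma line after 48 hours of compound exposure at 37 degrees C was determined by luminescence with CellTiter-Glo, and concentration-effect curves were then fitted and categorized.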
HT1080 IDH1KD tx: qHTS for induction of synthetic lethality in tumor cells producing 2HG: qHTS for the HT-1080-IDH1KD cell line; Potency, µM (doses to about 46.1 µM), inactives show at the top dose activity, negative = toxicity, hits mostly cytotoxic; 360,000 tested, 2% active; HT-1080 IDH1 knockdown viability, ATP luminescence, 48 h;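 note: potency is the fitted concentration of half-maximal effect; 0% = DMSO wells and -100% = cell-free medium wells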
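After a 2 h attachment period, IDH1KD HT-1080 cells took pin-transferred compound for 48 h at 37 °C; ATP-based luminescence after 10 min room-temperature reagent incubation reported viability.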
TDP1 cell noCPT: qHTS for Inhibitors of human tyrosyl-DNA phosphodiesterase 1 (TDP1): qHTS in cells in absence of CPT | DT40 Tdp1-/- hTDP1 cells, no CPT, ATP luminescence, 48 h | 420,000 tested, 15% active | AID 686978, 2013 | Potency, µM (highest dose often 46.2 µM), for inactives: top-dose activity change, negative = growth inhibition, usual class: inhibitors; note: potency is the fitted concentration of half-maximal effect; nearly all actives have a fitted effect of over 55% in size
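Stably hTDP1-transfected Tdp1-null chicken DT40 cells were treated with library compounds minus camptothecin and grown for at least 48 hr at 37 °C, after which cellular ATP was quantified by luminescence.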
IL1B secr inh: qHTS for Inhibitors of Inflammasome Signaling: IL-1-beta AlphaLISA Primary Screen; THP-1 LPS/ATP IL-1B secretion, AlphaLISA, 16 h; stronger effect = lower value; activity change, % at 57.5 µM; 360,000 tested, 4.7% active; in the data active = activity change below about -50%; inconclusive = mostly about -30% to -49%
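THP-1 cells pretreated 1 hr with compounds (up to 57.5 uM final), then stimulated with LPS (250 ng/mL final) plus ATP (1.25 mM final); secreted IL-1B measured by AlphaLISA after 16 hr, decreased signal indicating inhibition.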
* hit, by the source's call. Unless noted, calls come from the whole dose curve; as a rule, active = well fitted curve in the direction sought with a large enough effect; inconclusive = small, poorly fitted or top-dose-only effect, or another doubt; inactive = no such curve, though single readings can be large; an effect the other way counts as inactive or inconclusive. Unless noted, % is set by controls: 0 for no effect and ±100 for the full control effect.

Results for CC(=O)C1=NN(c2ccc(Cl)cc2)C(c2ccc3c(c2)OCO3)N(C(C)=O)N1C (stereo unspecified) ?
DT40 TDP1 CPT: inconclusive; HT1080NT lethal: -23%; HT1080 IDH1KD tx: -22%; TDP1 cell noCPT: inconclusive; IL1B secr inh: -23

What do the screens show for `Cc1cccc(NC(=O)CN2CCN(C(=O)CN3C(=O)NC4(CC(C)CC(C)(C)C4)C3=O)CC2)c1C` (stereo unspecified)?
DT40 TDP1 CPT: 21µM*; HT1080NT lethal: 2%; HT1080 IDH1KD tx: -7%; TDP1 cell noCPT: 4.1µM*; IL1B secr inh: 0

What do the screens show for `CC(C)(C)C(=O)NCCc1nc2ccccc2n1CC(=O)c1ccccc1`?
DT40 TDP1 CPT: -23%; HT1080NT lethal: 4%; HT1080 IDH1KD tx: 2%; TDP1 cell noCPT: inconclusive; IL1B secr inh: 13

Results for CCc1cc(C(=O)NC2CCCc3c2cnn3-c2cccc(C)c2C)n(C)n1 (stereo unspecified) ?
DT40 TDP1 CPT: 0.21µM*; HT1080NT lethal: -6%; HT1080 IDH1KD tx: inconclusive; TDP1 cell noCPT: 0.16µM*; IL1B secr inh: inconclusive

Results for CCOc1ccc(C(=O)c2cn(CC(=O)Nc3ccc(F)c(F)c3)c3cc4c(cc3c2=O)OCCO4)cc1 ?
DT40 TDP1 CPT: inconclusive; TDP1 cell noCPT: 26µM*

How did Cc1c(CN2CCCC(C(=O)c3cccc(OC(C)C)c3)C2)c(=O)n(-c2ccccc2)n1C (stereo unspecified) do in these assays?
DT40 TDP1 CPT: 11%; HT1080NT lethal: -16%; HT1080 IDH1KD tx: 0%; TDP1 cell noCPT: -6%; IL1B secr inh: 21

Results for O=C(NNCc1ccc(O)cc1)c1ccccc1Cl ?
DT40 TDP1 CPT: -10%; HT1080NT lethal: 1%; HT1080 IDH1KD tx: 9%; TDP1 cell noCPT: -22%; IL1B secr inh: 7

Results for Cc1onc(-c2ccccc2Cl)c1C(=O)Nc1ccc(Br)cc1 ?
DT40 TDP1 CPT: -24%; HT1080NT lethal: inconclusive; HT1080 IDH1KD tx: inconclusive; TDP1 cell noCPT: -29%; IL1B secr inh: -7

What do the screens show for `CCCn1c(=O)c(C(=O)Nc2ccccc2N)c(O)c2ccccc21`?
DT40 TDP1 CPT: 26µM*; HT1080NT lethal: 6%; HT1080 IDH1KD tx: 3%; TDP1 cell noCPT: inconclusive; IL1B secr inh: 22

How did Oc1c(N=NC(=S)Nc2ccccc2F)c2ccccc2n1Cc1cccc(Cl)c1 do in these assays?
DT40 TDP1 CPT: 6.5µM*; HT1080NT lethal: inconclusive; HT1080 IDH1KD tx: -23%; TDP1 cell noCPT: 6.5µM*; IL1B secr inh: -11

Results for CCN(CC)CCNc1nc2c(c(=O)[nH]c(=O)n2C)n1CC(O)COc1ccc(Cl)cc1Cl (stereo unspecified) ?
DT40 TDP1 CPT: -7%; HT1080NT lethal: -5%; HT1080 IDH1KD tx: -2%; TDP1 cell noCPT: -18%; IL1B secr inh: 0

Results for CCC(=O)N1CCN(c2ccc(NC(=O)COc3ccccc3[N+](=O)[O-])cc2)CC1 ?
DT40 TDP1 CPT: 15µM*; HT1080NT lethal: -5%; HT1080 IDH1KD tx: -10%; TDP1 cell noCPT: 10µM*; IL1B secr inh: inconclusive

What do the screens show for `COc1ccc(S(=O)(=O)N(CCN2CCOCC2)Cc2cc(OC)ccc2OC)cc1`?
DT40 TDP1 CPT: -13%; HT1080NT lethal: 1%; HT1080 IDH1KD tx: 1%; TDP1 cell noCPT: 13µM*; IL1B secr inh: inconclusive

Results for CCOC(=O)[C@H]1[C@H]2COc3ccc(C)cc3[C@@H]2N2C(=O)CN(C)C(=O)[C@@]12C ?
DT40 TDP1 CPT: -8%; HT1080NT lethal: 18%; HT1080 IDH1KD tx: 16%; TDP1 cell noCPT: -16%; IL1B secr inh: 35
